The list is not random: actives were taken first. Their share in the collection is about 27%.
Cav32 inh: Cav3.2 calcium influx blockers – cell-based, Fluo-4 calcium fluorescence, FDSS, MLSMR library, primary screen | Voltage-dependent T-type calcium channel subunit alpha-1H (Homo sapiens), O95180 | Cav3.2-expressing cells; stronger effect = lower value | B-score at 10 µM | 100,000 tested, 4% active | AID 449739, 2010;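 active = single-dose well whose peak fluorescence ratio is a statistical outlier from its plate by either plate-standardised score or position-corrected B-score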
Pyk2 oligo antag: antagonists of Pyk2 self-association, primary screen, Q293 cells, FERM NanoBiT luminescence, HTS; Protein-tyrosine kinase 2-beta (Homo sapiens), Q14289; stronger effect = lower value; z-score (the deposit names both 25 µM and 10 µM); 99,000 tested, 0.83% active;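 active = Z-score of -3 or lower, scaled per plate to the spread of control and sample wells; inactive = z-score above -3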;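 note: negative z-score means lost luminescence so less FERM oligomerization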
Target sequence (Q14289 whole entry, looked up): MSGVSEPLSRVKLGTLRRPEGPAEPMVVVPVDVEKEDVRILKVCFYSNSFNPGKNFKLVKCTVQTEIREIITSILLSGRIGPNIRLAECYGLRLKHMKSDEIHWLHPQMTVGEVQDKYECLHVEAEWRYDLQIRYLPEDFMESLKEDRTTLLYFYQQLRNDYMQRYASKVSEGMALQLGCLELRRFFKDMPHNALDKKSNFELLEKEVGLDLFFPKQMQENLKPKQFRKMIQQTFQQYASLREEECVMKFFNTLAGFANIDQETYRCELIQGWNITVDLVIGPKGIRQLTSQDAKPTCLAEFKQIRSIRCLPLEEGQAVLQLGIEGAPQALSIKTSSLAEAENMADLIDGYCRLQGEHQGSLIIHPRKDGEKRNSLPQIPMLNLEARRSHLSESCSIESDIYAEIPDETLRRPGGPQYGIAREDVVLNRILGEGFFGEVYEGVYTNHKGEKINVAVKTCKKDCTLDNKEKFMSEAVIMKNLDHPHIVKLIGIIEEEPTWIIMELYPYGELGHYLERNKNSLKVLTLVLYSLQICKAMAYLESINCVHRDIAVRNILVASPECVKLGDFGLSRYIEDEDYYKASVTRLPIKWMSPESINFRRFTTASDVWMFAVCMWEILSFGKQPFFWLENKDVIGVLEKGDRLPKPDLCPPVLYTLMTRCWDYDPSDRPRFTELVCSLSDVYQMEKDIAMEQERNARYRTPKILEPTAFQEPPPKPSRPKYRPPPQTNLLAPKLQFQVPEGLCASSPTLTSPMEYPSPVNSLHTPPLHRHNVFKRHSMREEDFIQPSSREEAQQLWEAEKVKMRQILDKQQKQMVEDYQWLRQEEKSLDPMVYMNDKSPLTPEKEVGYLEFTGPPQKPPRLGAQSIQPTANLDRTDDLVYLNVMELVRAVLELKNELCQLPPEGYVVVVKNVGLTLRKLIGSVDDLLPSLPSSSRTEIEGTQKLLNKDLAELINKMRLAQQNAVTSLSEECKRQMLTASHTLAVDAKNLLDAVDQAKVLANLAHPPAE
CYP2C9 activ: human CYP2C9 activators, primary screen, biochemical, luminescence; Cytochrome P450 2C9 (Homo sapiens), P11712; recombinant CYP2C9, luciferin-H conversion; stronger effect = higher value; factor 1 = untreated enzyme, 0 = blocked; activation factor at 5 µM; 96,000 tested, 1.4% active;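 active = activation factor of 2 or more for CYP2C9 at a 5 µM dose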;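 note: 0 = sulfaphenazole-blocked wells and 1 = vehicle-only wells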
CYP2C9 inh: blockers of cytochrome P450 2C9 activity – biochemical, luminescence, ADME assay, primary screen; CYP2C9 Supersomes, luciferin-H conversion; inhibition, % at 5 µM; 96,000 tested, 20% active; AID 777, 2007;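 active = blocking of liver enzyme CYP2C9 beyond about 50% at 5 µM, limit read from the data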
CYP2C19 inhib: blockers of cytochrome P450 2C19 activity – biochemical, luminescence, ADME assay, primary screen; P33261; CYP2C19 Supersomes, luciferin-H EGE luminescence, 30 min; inhibition, % at 5 µM; 96,000 tested, 21% active;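 active = CYP2C19 inhibition above a set limit at 5 µM in the primary screen, cut at about 50% in these data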;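 note: plate controls were negative control wells for no effect and 2.5 mM tranylcypromine positive control for full effect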
CYP2C19 activ: human CYP2C19 activators, primary screen, biochemical, luminescence; 96,000 tested, under 10 active; Cytochrome P450 2C19 (Homo sapiens), P33261; AID 1025, 2008; recombinant CYP2C19, luciferin-H EGE luminescence; stronger effect = higher value; 0 = fully inhibited enzyme, 1 = untreated enzyme; activation factor at 5 µM;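 active = activation factor of at least 2 at 5 µM in the primary screen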;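 note: 0 = wells with 2.5 mM tranylcypromine and 1 = vehicle-only wells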
An asterisk follows results filed as active.

CCSc1ccc2nnc(-c3cccc(F)c3)n2n1 was read as Cav32 inh -0.82, Pyk2 oligo antag -0.87, CYP2C9 activ 0.8, CYP2C9 inh 20, CYP2C19 inhib 20 and CYP2C19 activ 0.8.
Screening OCCOCCOCCn1c2ccccc2c2ccccc21 returned Cav32 inh 0.95, Pyk2 oligo antag -0.29, CYP2C9 activ 0.7, CYP2C9 inh 29, CYP2C19 inhib 82* and CYP2C19 activ 0.2.
CCOC(=O)Cc1csc(SCC(=O)Nc2cc(Cl)ccc2Oc2ccccc2)n1 was read as Cav32 inh -5.6*, Pyk2 oligo antag -0.14, CYP2C9 activ 0.1, CYP2C9 inh 94*, CYP2C19 inhib 91* and CYP2C19 activ 0.1.
COCCNC(=O)C1CC(=O)N(C2CCCC2)C1 (centres undefined) was read as Pyk2 oligo antag 0.46, CYP2C9 activ 1, CYP2C9 inh 0, CYP2C19 inhib -16 and CYP2C19 activ 1.2.
Screening O=C(COC(=O)c1ccccc1F)c1ccc(-n2nncc2-c2ccco2)cc1 returned Cav32 inh -0.58, Pyk2 oligo antag 0.44, CYP2C9 activ 0.5, CYP2C9 inh 45, CYP2C19 inhib 34 and CYP2C19 activ 0.7.
`COc1cc(CNC2CCCC2)cc(Cl)c1OCc1ccccc1F` gave Cav32 inh -1.4, Pyk2 oligo antag 0.8, CYP2C9 activ 0.9, CYP2C9 inh 6, CYP2C19 inhib 96* and CYP2C19 activ 0.
`CN1C(C(=O)NCc2ccc(OC(F)(F)F)cc2)CC2Cn3c(nc4cc(Cl)c(Cl)cc43)C21` (centres undefined) gave Cav32 inh -2.9.
CCN(CC)c1nc(C)c2c(c1C#N)CC(C)(C)OC2 was read as Pyk2 oligo antag 0.21, CYP2C9 activ 0.8, CYP2C9 inh 22, CYP2C19 inhib 21 and CYP2C19 activ 0.8.
Screening COc1cc(NC(=O)COC(=O)[C@@H]2CCCN2S(=O)(=O)c2ccc(Cl)cc2)cc(OC)c1OC returned Cav32 inh 1.5, Pyk2 oligo antag 1.9, CYP2C9 activ 0.3, CYP2C9 inh 72*, CYP2C19 inhib 22 and CYP2C19 activ 0.8.
`O=C(Nc1ncc(Cc2ccccc2)s1)C1COc2ccccc2O1` (centres undefined) gave Cav32 inh -0.22, Pyk2 oligo antag -0.83, CYP2C9 activ 1, CYP2C9 inh 1, CYP2C19 inhib 5 and CYP2C19 activ 0.9.
`C=CCN(CC=C)S(=O)(=O)c1ccc(NC(=S)NC(=O)/C=C/c2ccccc2)cc1` gave Cav32 inh -0.52, Pyk2 oligo antag 0.03, CYP2C9 activ 0.8, CYP2C9 inh 18, CYP2C19 inhib 14 and CYP2C19 activ 0.9.
For COC(=O)C1=C(N)Oc2c(oc(CO)cc2=O)C1c1ccccc1F (centres undefined) the results were Cav32 inh 0.85, Pyk2 oligo antag 0.11, CYP2C9 activ 0.9, CYP2C9 inh 9, CYP2C19 inhib -1 and CYP2C19 activ 1.
CCOC(=O)C1=C(CSc2nncn2C)NC(=O)NC1c1cc(OCC)ccc1OCC (centres undefined) was read as Pyk2 oligo antag -0.2, CYP2C9 activ 1.2, CYP2C9 inh -23, CYP2C19 inhib -17 and CYP2C19 activ 1.2.
`O=c1c2cnn(-c3ccc(F)cc3)c2ncn1Cc1cccnc1` gave Cav32 inh -3.2, Pyk2 oligo antag 1.2, CYP2C9 activ 0.8, CYP2C9 inh 18, CYP2C19 inhib 50* and CYP2C19 activ 0.5.
Cc1nnc(SCC(=O)NC2CCCCC2)n(N)c1=O was read as Cav32 inh -0.43, Pyk2 oligo antag -0.22, CYP2C9 activ 1, CYP2C9 inh -4, CYP2C19 inhib -19 and CYP2C19 activ 1.2.
For CCOC(=O)Cc1csc(SCC(=O)Nc2cccc(Cl)c2)n1 the results were Cav32 inh -3.8*, Pyk2 oligo antag 1.3, CYP2C9 activ 0.3, CYP2C9 inh 66*, CYP2C19 inhib 32 and CYP2C19 activ 0.7.
`COC(=O)CC/C(O)=C1/C(=N)CC(C)(C)CC1=O` gave Cav32 inh 0.42, Pyk2 oligo antag 2.6, CYP2C9 activ 1, CYP2C9 inh 3, CYP2C19 inhib 0 and CYP2C19 activ 1.
`Cc1oc2cc(O)ccc2c(=O)c1Oc1ccccc1` gave Cav32 inh 0.79, Pyk2 oligo antag 0.69, CYP2C9 activ 2*, CYP2C9 inh -100, CYP2C19 inhib 27 and CYP2C19 activ 0.7.

Screens from PubChem BioAssay.
